What was measured:
Test in all cases: DAPPL (digital affinity profiling via proximity ligation, sequencing); 10 mM Tris-HCl pH 7.5, 50 mM NaCl, 1 mM DTT, 4% glycerol, room temperature, 30 min; GST-TFs on glutathione beads, 16-mer random dsDNA library, 0.1% formaldehyde crosslink after washing; high values mean tight binding
FLI1 = target: T1, FLI1 (Homo sapiens, UniProt Q01543 1-452); details: protein: recombinant; tags: N-terminal GST; dsDNA, one strand shown
T1 sequence: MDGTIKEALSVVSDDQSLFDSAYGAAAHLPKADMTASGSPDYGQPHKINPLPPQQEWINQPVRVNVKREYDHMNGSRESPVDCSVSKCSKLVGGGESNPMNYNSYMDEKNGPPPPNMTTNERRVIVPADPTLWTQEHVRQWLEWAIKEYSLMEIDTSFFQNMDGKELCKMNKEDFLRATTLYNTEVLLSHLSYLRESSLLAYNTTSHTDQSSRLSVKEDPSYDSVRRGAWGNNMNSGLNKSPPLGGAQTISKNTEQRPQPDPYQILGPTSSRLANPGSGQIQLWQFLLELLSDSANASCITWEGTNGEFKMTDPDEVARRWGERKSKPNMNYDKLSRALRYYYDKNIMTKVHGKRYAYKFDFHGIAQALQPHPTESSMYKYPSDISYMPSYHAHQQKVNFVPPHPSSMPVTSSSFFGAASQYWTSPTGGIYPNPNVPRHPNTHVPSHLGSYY
How it was run: (§1)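 Binding signal is each hexamer's read frequency for a factor divided by its frequency in the tag-only sample. The factors were GST-fused human transcription factors from yeast, captured on glutathione beads, DNA-barcoded and pooled with that sample. Pools were incubated with 200 nmole of a random double-stranded 16-mer DNA library in Tris/NaCl/DTT/glycerol buffer at room temperature for 30 min, then washed, crosslinked with 0.1% formaldehyde, proximity-ligated with BsaI/T4 ligase (1 h, 37 °C), PCR-amplified and sequenced on an Illumina NextSeq500.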

ELK1 = target: T2, ELK1 (Homo sapiens, UniProt P19419 1-428); details: protein: recombinant; tags: N-terminal GST; dsDNA, one strand shown
T2 sequence: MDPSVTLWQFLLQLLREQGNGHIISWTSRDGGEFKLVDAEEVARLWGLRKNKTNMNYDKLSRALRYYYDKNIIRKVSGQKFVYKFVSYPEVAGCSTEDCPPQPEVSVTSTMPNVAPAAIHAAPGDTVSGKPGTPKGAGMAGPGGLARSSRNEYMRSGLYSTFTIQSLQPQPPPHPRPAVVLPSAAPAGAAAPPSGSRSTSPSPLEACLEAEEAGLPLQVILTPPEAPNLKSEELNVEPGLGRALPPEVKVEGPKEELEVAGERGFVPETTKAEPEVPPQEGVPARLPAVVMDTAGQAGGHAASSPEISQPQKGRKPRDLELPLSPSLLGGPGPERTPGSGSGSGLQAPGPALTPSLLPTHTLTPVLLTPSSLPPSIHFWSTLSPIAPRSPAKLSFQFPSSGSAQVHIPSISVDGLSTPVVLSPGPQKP
How it was run: as §1

GABPA = target: T3, GABPA (Homo sapiens, UniProt Q06546 1-454); details: protein: recombinant; tags: N-terminal GST; dsDNA, one strand shown
T3 sequence: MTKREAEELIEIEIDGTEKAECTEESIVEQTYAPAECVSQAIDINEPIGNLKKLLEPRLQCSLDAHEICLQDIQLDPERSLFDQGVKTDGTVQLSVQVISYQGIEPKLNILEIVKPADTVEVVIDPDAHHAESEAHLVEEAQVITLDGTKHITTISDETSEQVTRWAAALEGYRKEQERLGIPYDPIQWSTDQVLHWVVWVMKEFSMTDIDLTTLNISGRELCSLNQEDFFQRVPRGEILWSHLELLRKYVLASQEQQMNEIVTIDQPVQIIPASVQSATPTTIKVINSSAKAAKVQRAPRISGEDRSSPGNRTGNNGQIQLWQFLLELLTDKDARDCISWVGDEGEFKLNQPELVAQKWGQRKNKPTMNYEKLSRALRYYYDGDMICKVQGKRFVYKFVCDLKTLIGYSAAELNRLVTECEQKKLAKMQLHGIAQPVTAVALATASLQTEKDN
How it was run: as §1

ERG = target: T4, ERG (Homo sapiens, UniProt P11308 1-479); details: protein: recombinant; tags: N-terminal GST; dsDNA, one strand shown
T4 sequence: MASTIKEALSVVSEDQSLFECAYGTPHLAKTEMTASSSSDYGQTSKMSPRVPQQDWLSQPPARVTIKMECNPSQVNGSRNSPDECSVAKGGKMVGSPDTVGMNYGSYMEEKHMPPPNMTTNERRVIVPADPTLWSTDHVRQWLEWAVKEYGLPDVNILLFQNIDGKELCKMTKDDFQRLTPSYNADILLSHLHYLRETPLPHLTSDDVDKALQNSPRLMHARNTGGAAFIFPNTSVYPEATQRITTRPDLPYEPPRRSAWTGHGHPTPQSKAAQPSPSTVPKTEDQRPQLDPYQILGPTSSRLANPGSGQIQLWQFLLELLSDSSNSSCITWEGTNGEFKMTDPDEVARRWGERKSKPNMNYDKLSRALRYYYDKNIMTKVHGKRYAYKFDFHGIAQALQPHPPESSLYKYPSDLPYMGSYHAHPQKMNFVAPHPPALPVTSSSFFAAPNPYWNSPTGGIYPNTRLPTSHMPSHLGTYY
How it was run: as §1

ELF1 = ELF1 (Homo sapiens, UniProt P32519 1-619); details: protein: recombinant; tags: N-terminal GST; dsDNA, one strand shown
How it was run: as §1

EHF = target: T5, EHF (Homo sapiens, UniProt Q9NZC4 1-300); details: protein: recombinant; tags: N-terminal GST; dsDNA, one strand shown
T5 sequence: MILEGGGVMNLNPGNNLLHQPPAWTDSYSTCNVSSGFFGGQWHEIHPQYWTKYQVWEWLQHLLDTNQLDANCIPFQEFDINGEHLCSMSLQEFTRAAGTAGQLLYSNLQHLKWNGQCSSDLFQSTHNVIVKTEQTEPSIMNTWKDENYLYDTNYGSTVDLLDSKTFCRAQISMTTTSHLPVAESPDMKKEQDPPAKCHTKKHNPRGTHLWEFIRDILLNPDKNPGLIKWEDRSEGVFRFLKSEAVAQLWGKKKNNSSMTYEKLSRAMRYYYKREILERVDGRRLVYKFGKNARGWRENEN
How it was run: as §1

SPI1 = SPI1 (Homo sapiens, UniProt P17947 1-270); details: protein: recombinant; tags: N-terminal GST; dsDNA, one strand shown
How it was run: as §1

SPIB = SPIB (Homo sapiens, UniProt Q01892 1-262); details: protein: recombinant; tags: N-terminal GST; dsDNA, one strand shown
How it was run: as §1

ELK3 = target: T6, ELK3 (Homo sapiens, UniProt P41970 1-407); details: protein: recombinant; tags: N-terminal GST; dsDNA, one strand shown
T6 sequence: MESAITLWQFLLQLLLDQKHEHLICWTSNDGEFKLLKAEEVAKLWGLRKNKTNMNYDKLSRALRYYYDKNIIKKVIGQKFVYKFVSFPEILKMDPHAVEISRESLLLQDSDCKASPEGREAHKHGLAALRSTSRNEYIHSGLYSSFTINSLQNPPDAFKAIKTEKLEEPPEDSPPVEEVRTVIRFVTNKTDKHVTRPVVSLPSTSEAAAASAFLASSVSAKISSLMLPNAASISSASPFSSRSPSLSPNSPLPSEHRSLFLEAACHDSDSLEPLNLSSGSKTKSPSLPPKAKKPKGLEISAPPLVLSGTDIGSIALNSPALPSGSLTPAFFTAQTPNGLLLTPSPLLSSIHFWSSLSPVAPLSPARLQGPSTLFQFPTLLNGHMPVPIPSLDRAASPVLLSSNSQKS
How it was run: as §1

FEV = target: T7, FEV (Homo sapiens, UniProt Q99581 1-238); details: protein: recombinant; tags: N-terminal GST; dsDNA, one strand shown
T7 sequence: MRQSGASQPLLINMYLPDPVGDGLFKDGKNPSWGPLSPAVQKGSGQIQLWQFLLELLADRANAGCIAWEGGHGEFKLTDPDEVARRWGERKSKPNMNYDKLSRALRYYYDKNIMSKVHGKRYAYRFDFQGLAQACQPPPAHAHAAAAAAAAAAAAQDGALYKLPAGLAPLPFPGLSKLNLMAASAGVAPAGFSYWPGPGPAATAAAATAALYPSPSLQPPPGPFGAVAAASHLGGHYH
How it was run: as §1

ETV5 = ETV5 (Homo sapiens, UniProt P41161 1-510); details: protein: recombinant; tags: N-terminal GST; dsDNA, one strand shown
How it was run: as §1

HSF1 = HSF1 (Homo sapiens, UniProt Q00613 1-529); details: protein: recombinant; tags: N-terminal GST; chain copies: 3; dsDNA, one strand shown
How it was run: as §1

SPIC = target: T8, SPIC (Homo sapiens, UniProt Q8N5J4 1-248); details: protein: recombinant; tags: N-terminal GST; dsDNA, one strand shown
T8 sequence: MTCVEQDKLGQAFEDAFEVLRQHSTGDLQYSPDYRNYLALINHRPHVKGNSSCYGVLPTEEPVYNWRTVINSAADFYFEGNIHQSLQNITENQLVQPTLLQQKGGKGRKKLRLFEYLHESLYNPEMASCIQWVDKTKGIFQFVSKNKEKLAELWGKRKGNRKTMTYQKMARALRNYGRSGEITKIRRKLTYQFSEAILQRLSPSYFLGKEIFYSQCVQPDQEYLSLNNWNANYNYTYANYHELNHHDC
How it was run: as §1

ELF4 = ELF4 (Homo sapiens, UniProt Q99607 1-663); details: protein: recombinant; tags: N-terminal GST; dsDNA, one strand shown
How it was run: as §1

ELK4 = target: T9, ELK4 (Homo sapiens, UniProt P28324-2 1-405); details: protein: recombinant; tags: N-terminal GST; dsDNA, one strand shown
T9 sequence: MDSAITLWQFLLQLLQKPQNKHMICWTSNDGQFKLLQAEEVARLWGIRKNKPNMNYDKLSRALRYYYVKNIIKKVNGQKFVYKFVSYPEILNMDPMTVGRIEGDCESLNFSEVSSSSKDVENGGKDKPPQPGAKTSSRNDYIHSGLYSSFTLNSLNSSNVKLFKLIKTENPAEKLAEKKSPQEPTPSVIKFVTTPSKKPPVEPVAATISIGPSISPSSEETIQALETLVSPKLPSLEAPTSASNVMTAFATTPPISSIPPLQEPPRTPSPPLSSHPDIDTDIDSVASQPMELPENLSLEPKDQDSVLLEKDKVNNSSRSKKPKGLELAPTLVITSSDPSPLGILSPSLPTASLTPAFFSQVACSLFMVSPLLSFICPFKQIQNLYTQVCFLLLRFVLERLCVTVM
How it was run: as §1

ETV2 = target: T10, ETV2 (Homo sapiens, UniProt O00321 1-342); details: protein: recombinant; tags: N-terminal GST; dsDNA, one strand shown
T10 sequence: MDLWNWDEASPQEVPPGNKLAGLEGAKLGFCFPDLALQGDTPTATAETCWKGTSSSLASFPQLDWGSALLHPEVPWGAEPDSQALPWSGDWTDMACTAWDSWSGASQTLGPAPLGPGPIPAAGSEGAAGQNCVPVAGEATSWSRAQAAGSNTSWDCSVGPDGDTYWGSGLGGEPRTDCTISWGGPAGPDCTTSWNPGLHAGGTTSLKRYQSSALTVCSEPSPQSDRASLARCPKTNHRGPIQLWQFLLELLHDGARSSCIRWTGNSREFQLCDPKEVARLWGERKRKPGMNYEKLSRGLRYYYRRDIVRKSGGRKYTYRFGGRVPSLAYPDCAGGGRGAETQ
How it was run: as §1

ELF3 = target: T11, ELF3 (Homo sapiens, UniProt P78545 1-371); details: protein: recombinant; tags: N-terminal GST; dsDNA, one strand shown
T11 sequence: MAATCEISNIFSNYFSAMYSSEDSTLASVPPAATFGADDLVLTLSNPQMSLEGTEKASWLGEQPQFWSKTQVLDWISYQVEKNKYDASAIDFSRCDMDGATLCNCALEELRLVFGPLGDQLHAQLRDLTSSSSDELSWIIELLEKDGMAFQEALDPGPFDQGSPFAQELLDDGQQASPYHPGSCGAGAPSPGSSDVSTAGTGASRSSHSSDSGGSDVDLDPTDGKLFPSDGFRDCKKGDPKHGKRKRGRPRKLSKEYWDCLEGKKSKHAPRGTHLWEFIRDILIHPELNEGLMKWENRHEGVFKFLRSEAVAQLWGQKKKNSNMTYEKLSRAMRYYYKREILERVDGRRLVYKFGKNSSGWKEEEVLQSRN
How it was run: as §1

CRX = CRX (Homo sapiens, UniProt O43186 1-299); details: protein: recombinant; tags: N-terminal GST; dsDNA, one strand shown
How it was run: as §1

ETV1 = ETV1 (Homo sapiens, UniProt P50549 1-477); details: protein: recombinant; tags: N-terminal GST; dsDNA, one strand shown
How it was run: as §1

Chain of CRX (O43186 whole entry): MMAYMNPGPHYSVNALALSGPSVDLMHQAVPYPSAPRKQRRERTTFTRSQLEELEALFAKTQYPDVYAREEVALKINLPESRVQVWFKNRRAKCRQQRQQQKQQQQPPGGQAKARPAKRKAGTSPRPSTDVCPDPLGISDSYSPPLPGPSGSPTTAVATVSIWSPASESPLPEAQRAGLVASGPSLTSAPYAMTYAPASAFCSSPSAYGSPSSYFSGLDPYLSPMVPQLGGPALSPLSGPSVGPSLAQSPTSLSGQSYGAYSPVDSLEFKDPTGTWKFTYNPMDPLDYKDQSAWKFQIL
Chain of ETV5 (P41161 whole entry): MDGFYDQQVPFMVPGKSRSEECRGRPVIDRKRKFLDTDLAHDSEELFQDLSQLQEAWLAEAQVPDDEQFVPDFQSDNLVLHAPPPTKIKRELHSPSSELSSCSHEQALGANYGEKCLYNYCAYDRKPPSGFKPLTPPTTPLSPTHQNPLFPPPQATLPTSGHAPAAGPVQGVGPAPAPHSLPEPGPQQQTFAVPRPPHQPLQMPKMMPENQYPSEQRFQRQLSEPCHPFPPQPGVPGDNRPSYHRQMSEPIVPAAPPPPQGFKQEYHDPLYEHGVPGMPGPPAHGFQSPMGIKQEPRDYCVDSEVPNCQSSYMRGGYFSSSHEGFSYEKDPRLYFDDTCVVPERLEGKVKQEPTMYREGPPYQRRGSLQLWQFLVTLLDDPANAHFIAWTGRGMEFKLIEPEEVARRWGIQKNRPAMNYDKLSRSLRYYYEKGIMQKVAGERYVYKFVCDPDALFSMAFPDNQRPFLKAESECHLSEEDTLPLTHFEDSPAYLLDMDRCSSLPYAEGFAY
Chain of ELF1 (P32519 whole entry): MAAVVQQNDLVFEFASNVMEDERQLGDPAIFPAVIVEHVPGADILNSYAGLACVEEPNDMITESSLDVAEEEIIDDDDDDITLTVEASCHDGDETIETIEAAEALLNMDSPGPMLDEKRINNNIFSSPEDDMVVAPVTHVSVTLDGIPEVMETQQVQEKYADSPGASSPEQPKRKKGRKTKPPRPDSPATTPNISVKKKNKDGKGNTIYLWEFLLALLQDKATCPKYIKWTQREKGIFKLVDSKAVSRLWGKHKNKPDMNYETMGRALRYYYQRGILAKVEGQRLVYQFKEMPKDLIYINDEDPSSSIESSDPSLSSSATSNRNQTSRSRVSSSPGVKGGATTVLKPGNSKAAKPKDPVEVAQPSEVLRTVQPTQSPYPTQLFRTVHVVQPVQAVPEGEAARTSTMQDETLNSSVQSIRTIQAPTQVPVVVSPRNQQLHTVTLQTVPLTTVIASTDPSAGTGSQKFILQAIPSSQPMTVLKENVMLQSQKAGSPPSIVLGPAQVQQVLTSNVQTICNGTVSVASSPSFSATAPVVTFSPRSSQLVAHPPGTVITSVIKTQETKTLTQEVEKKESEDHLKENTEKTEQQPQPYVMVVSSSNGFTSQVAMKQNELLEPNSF
Chain of ELF4 (Q99607 whole entry): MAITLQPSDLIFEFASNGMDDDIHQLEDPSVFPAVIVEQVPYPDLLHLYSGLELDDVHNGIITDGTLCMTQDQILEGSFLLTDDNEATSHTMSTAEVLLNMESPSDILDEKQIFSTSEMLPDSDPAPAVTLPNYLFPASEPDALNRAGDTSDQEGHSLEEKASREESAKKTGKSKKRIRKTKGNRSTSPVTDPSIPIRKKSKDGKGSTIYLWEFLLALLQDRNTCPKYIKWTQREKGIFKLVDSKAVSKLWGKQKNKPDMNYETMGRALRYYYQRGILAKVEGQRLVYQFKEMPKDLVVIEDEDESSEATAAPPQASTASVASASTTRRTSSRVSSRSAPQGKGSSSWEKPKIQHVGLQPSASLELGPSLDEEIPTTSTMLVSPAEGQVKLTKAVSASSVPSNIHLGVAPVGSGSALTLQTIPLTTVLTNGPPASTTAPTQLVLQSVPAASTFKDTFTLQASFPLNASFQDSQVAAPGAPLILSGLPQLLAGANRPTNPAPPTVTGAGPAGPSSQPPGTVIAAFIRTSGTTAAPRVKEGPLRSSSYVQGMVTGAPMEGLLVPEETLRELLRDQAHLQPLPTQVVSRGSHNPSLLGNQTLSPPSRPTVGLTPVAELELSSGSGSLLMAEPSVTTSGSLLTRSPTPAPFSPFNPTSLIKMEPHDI
Chain of SPIB (Q01892 whole entry): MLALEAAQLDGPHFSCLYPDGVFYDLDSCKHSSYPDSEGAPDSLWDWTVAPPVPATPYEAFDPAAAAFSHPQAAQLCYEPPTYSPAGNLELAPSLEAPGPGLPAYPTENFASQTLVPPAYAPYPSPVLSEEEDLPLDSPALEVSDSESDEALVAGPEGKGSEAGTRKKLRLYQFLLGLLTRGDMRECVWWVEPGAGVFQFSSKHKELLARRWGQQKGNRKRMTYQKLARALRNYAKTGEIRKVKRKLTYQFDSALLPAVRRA
Chain of ETV1 (P50549 whole entry): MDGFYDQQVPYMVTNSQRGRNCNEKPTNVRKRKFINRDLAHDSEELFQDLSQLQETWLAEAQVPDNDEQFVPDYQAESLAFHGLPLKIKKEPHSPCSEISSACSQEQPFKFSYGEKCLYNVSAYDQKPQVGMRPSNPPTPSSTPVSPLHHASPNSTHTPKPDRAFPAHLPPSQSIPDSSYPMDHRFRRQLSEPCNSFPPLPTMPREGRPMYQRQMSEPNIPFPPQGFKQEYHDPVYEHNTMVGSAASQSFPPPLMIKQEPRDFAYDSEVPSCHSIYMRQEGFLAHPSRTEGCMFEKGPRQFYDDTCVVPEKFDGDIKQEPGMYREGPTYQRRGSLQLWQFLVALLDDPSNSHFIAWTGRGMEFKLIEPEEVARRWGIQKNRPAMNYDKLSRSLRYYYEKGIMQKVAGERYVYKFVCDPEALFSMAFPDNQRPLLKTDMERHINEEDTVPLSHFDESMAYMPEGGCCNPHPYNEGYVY
Chain of HSF1 (Q00613 whole entry): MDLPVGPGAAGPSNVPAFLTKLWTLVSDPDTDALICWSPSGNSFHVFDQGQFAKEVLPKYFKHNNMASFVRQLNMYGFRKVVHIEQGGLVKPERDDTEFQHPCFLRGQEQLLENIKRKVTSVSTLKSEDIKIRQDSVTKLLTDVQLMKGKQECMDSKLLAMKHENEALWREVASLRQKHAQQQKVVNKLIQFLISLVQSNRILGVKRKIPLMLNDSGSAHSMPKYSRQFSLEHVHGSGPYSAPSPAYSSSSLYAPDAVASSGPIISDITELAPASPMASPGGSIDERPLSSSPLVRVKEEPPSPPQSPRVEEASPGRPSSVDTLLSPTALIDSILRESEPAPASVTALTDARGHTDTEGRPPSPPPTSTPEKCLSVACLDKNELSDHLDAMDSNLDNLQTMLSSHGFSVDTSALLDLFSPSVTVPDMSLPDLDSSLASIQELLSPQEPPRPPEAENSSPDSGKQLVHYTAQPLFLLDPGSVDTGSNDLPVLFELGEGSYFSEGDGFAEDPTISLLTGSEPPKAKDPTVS

## CCTTTG
FLI1
  binding signal: 1.32 fold enrichment (6-mer frequency, TF over GST control)
ELK1
  binding signal: 1.3 fold enrichment (6-mer frequency, TF over GST control)
GABPA
  binding signal: 1.4 fold enrichment (6-mer frequency, TF over GST control)
ERG
  binding signal: 1.37 fold enrichment (6-mer frequency, TF over GST control)
ELF1
  binding signal: 1.38 fold enrichment (6-mer frequency, TF over GST control)
EHF
  binding signal: 1.42 fold enrichment (6-mer frequency, TF over GST control)
SPI1
  binding signal: 1.47 fold enrichment (6-mer frequency, TF over GST control)
SPIB
  binding signal: 1.28 fold enrichment (6-mer frequency, TF over GST control)
ELK3
  binding signal: 1.18 fold enrichment (6-mer frequency, TF over GST control)
FEV
  binding signal: 1.31 fold enrichment (6-mer frequency, TF over GST control)
ETV5
  binding signal: 1.3 fold enrichment (6-mer frequency, TF over GST control)
HSF1
  binding signal: 1.21 fold enrichment (6-mer frequency, TF over GST control)
SPIC
  binding signal: 1.38 fold enrichment (6-mer frequency, TF over GST control)
ELF4
  binding signal: 1.36 fold enrichment (6-mer frequency, TF over GST control)
ELK4
  binding signal: 1.19 fold enrichment (6-mer frequency, TF over GST control)
ETV2
  binding signal: 1.24 fold enrichment (6-mer frequency, TF over GST control)
ELF3
  binding signal: 1.27 fold enrichment (6-mer frequency, TF over GST control)
CRX
  binding signal: 1.09 fold enrichment (6-mer frequency, TF over GST control)
ETV1
  binding signal: 1.42 fold enrichment (6-mer frequency, TF over GST control)
